In PubChem BioAssay AID2528 (National Center for Advancing Translational Sciences (NCATS), 2010):
The whole screen tested about 350,000 compounds, of which about 700 (0.2%) were called active. The sample as a whole holds a higher share of actives than the screen did. A number with no mark means an inactive call. The call rests on the fitted dose curve; in most records, active means well fitted inhibition curve with a large enough effect; inconclusive means small, poorly fitted or top-dose-only effect; inactive means flat fitted curve, though single readings scatter.

molecular target: RecQ-like DNA helicase BLM (Homo sapiens) (UniProt P54132); test: qHTS Assay for Inhibitors of Bloom's syndrome helicase (BLM); details: recombinant BLM DNA unwinding, fluorescence dequenching; series mostly up to 56.1 µM; activity change, negative = inhibition: at the top concentration; further: nearly all actives have a fitted effect of over 35% in size;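 on activity change, negative = inhibition: plate controls were vehicle for no effect and no enzyme for full effect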
Potency means the concentration at half of the fitted maximal effect.

Sequence of RecQ-like DNA helicase BLM (Homo sapiens) (P54132 whole entry, looked up): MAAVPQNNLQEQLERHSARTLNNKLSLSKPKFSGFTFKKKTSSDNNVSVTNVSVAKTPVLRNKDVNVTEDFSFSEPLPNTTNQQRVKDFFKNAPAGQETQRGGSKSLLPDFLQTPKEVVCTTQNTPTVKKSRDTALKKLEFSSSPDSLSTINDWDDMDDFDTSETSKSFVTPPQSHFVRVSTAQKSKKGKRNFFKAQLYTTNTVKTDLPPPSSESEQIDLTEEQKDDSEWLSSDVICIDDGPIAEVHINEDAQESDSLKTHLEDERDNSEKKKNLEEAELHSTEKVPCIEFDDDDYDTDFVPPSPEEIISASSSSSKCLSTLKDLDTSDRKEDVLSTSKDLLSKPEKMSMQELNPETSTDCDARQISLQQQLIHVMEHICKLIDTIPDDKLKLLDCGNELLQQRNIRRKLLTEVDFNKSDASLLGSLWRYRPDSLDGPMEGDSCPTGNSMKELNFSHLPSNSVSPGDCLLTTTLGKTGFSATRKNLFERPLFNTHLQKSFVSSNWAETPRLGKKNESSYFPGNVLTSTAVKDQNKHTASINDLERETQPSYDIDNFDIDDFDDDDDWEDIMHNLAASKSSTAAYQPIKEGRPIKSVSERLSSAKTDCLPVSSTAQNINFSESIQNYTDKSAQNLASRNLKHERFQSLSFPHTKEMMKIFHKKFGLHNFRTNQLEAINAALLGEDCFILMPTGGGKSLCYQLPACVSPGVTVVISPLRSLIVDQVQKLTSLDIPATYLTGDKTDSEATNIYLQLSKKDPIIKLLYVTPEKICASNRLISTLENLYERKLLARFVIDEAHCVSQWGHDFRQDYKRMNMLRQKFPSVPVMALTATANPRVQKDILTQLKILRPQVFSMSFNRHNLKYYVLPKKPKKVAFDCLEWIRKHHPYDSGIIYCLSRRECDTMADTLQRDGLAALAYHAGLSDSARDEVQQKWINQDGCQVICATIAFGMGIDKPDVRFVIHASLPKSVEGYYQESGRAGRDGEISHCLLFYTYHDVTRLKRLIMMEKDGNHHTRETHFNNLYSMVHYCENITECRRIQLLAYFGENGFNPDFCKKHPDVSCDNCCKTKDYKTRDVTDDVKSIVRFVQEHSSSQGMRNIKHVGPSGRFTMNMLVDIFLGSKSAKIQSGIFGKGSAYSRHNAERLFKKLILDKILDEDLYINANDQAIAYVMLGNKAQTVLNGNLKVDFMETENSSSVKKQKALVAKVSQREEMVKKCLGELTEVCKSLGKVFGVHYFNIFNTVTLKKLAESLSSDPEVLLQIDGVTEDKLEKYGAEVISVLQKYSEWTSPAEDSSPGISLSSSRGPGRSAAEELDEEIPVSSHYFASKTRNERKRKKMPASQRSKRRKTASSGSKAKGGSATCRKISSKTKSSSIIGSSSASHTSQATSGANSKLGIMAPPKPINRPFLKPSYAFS

SMILES	activity change, negative = inhibition	Potency
CC1CN(C(=O)N2CCC(C(=O)NCc3ccco3)CC2)c2cc(Cl)ccc2O1 (stereo unspecified)	-7.62%	
CCCNC(=O)c1c(N)n(-c2ccc(S(N)(=O)=O)cc2)c2nc3ccccc3nc12		20 µM (active)
Oc1c(C(c2ccc(F)cc2)N2CCN(Cc3ccccc3)CC2)sc2nc(-c3ccco3)nn12 (stereo unspecified)	-2.07%	
Cc1ccc2c(=O)c(C(=O)c3cccc(Cl)c3)cn(CC(=O)NCc3ccccc3)c2n1	1.52%	
Nc1ccc2nc3c(=O)[nH]c(=S)[nH]c3nc2c1		2.82 µM (active)
COC(=O)[C@@]1(Cc2ccc(F)cc2)[C@@H]2[C@@H](CC(=O)[C@H]2CC(=O)C(=O)N2CCCC2)CN1C(=O)c1ccccc1	-2.36%	
COc1ccccc1CNc1ncnc2ccc(-c3c(C)noc3C)cc12	1.02%	
COCCn1c(=O)c(CCc2ccccc2)nc2cnc(N3CCNCC3)nc21	2.72%	
COc1cc(OC)cc(-c2nnc(SCC(=O)Nc3ccc(C(=O)O)cc3)s2)c1	-4.98%	
COCCNC(=O)Nc1ccc2nc(-c3ccco3)c(-c3ccco3)nc2c1		12.6 µM (active)
Cc1ccc(-c2ncc(Cl)cc2-c2ccc(S(C)(=O)=O)cc2)cn1	2.81%	
CC(C)C[C@@H](CC(=O)N[C@@H](CCC(=O)O)CC(=O)O)NC(=O)[C@@H]1CCCC[C@H]1NC(=O)C[C@@H](NC(=O)C[C@H](Cc1c[nH]c2ccccc12)NC(=O)[C@@H]1CCCC[C@H]1N)C(C)C	0.14%	
C/C=C(\C)C(=O)OC1C(OC(=O)C2(C)OC2C)c2cc3ccc(=O)oc3cc2OC1(C)C (stereo unspecified)	-4.92%	
O=c1c(CCc2ccccc2)nc2cnc(N3CCNCC3)nc2n1Cc1cccs1	-4.03%	
COC(=O)c1cc(NC(=O)c2sc3ccccc3c2Cl)cc(C(=O)OC)c1	-3.91%	
CC[C@]1([C@H]2O[C@@H]([C@@H]3O[C@](O)(CO)[C@@H](C)C[C@H]3C)C[C@H]2C)CC[C@@H]([C@]2(C)CC[C@@]3(C[C@@H](O)[C@@H](C)[C@@H]([C@H](C)[C@H](OC)[C@H](C)C(=O)O)O3)O2)O1	2.14% [at 21.4 µM]	
O=C(NCc1ccccn1)c1ccc2nc(-c3ccco3)c(-c3ccco3)nc2c1		8.91 µM (active)
COc1ccc2c3c1OC1CC(O)C=C[C@@]31CCN(C)C2 (stereo partly specified)	-12.8%	
CC1CC[C@@]23CCC4(C)[C@@]5(C)CCC6C(C)(C)C(O)CC[C@@]6(C)C5C=C[C@@]4(OC2=O)C3C1C (stereo partly specified)	-0.263%	
Cc1ccc(S(=O)(=O)NC(=O)COc2ccccc2C)cc1	-0.852%	
O=C(O)C(c1ccccc1)N1C(=O)/C(=C\c2ccc(-c3cccc(Cl)c3)o2)SC1=S (stereo unspecified)		22.4 µM (active)
O=c1cc2nc(-c3ccccc3)nc(SCCOc3ccc(Cl)cc3)n2[nH]1	-17.2%	

SMILES	activity change, negative = inhibition	Potency
COc1ccc(S(=O)(=O)c2c(Nc3cccc(Cl)c3)sc(C(=O)c3ccccc3)c2N)cc1	-4.89%	
CC(C)Cn1c(N)c(C(=O)NCc2cccs2)c2nc3ccccc3nc21		31.6 µM (active)
COC(=O)c1ccc2c(c1)N(CC(=O)Nc1ccc(C)c(C)c1)C(=O)c1ccccc1S2	-3.02%	
CCOC(=O)C1CCCN(C(=O)Cn2ncc3c(C)n(Cc4ccc(F)cc4)c(C)c3c2=O)C1 (stereo unspecified)	-2.99%	
CCCCS(=O)(=O)N1C2=NC(C(=O)OC)=C(C(=O)OC)[C@@H]3N(Cc4ccccc4)c4ccccc4[C@]23C[C@H]1C(=O)OC	-0.97% [at 12.4 µM]	
CC1(C)C=CC(=O)[C@]2(C)C1CC(=O)[C@]1(C)C2CC[C@@]2(C)C(c3ccoc3)OC(=O)C3OC321 (stereo partly specified)	0.499%	
CCOc1ccc(OCC)c(NC(=O)CN(c2ccc(C)cc2)S(=O)(=O)c2c(C)n[nH]c2C)c1	-16.1%	
COc1ccc(NS(=O)(=O)c2cc3c4c(c2)CC(=O)N4CCC3)cc1Cl	1.48%	
CCOC(=O)c1c(C)[nH]c(C(=O)NCc2ccccc2OC)c1C	2.72%	
C/C=C/C=N/NC(=O)c1ccncc1	2.91%	
C=C1C([C@@]2(C)C(OC(C)=O)CC(=O)O[C@@](C)(COC(C)=O)C2CC(=O)OC)C(OC=O)C(OC(=O)C(O)C(C)CC)[C@]2(C)C(c3ccoc3)CC(=O)C12O (stereo partly specified)	2.02%	
Oc1ccc(Cl)c2c1CCC2	-5.49%	
CCC(C)NC(=O)c1c(N)n(/N=C/c2cccs2)c2nc3ccccc3nc12 (stereo unspecified)	-1.08%	
CCN1CC=C2C(C#N)=C(N)C(C#N)(C#N)[C@H](c3ccoc3)[C@H]2C1		28.2 µM (active)
CCOc1ccc(NC(=O)c2ncoc2-c2ccco2)cc1	-4.8%	
CC(C)(C)c1ccc(OC2C=CC(C#Cc3ccccc3)OC2CO)cc1 (stereo unspecified)	-1.55% [at 12.4 µM]	
COc1ccc(S(=O)(=O)NCC(c2ccc(N(C)C)cc2)N2CCc3ccccc32)cc1OC (stereo unspecified)	-10.6%	
COC(=O)N1C(/C=C/C=C/c2ccc(OC)cc2)=Cc2ccccc2C1CC(C)=O (stereo unspecified)	-6.97% [at 12.4 µM]	
CCCC[C@@H]1C[C@H]1C(NC(=O)c1ccco1)c1ccc(C(=O)OC)cc1 (stereo partly specified)	-7.12%	
N#Cc1ccccc1-c1ccc2ncnc(NCc3cccnc3)c2c1	-6.8%	
Cc1cccc(CNc2ccnc(-c3cccnc3)n2)c1	-2.36%	
CC1(C)OC2CC(=O)OC[C@@]23C1CC(=O)[C@]1(C)C3CC[C@@]2(C)C(c3ccoc3)OC(=O)C3O[C@@]321 (stereo partly specified)	-17.7%	

SMILES	activity change, negative = inhibition	Potency
COC(=O)C1(C)C=CC2(CCCCC2)N1C(C)=O (stereo unspecified)	-1.29%	
Cn1c(COc2ccc(Cl)cc2)nc2ccccc2c1=O	-4.82%	
CCc1nn(CC(=O)NCC(C)c2ccccc2)c(=O)c2cc3occc3n12 (stereo unspecified)	3.04%	
CCC[C@@H]1C[C@@]1(CCC)C(NS(=O)(=O)c1cccc2cccnc12)c1ccc(Cl)cc1 (stereo partly specified)	-12.4%	
COc1ccc(-c2nc3c(c(SCC(=O)Nc4ccc(C(=O)O)cc4)n2)Cc2ccccc2O3)cc1		7.08 µM (active)
COc1cccc([C@@H]2Oc3ccc(Br)cc3C(=O)[C@H]2OC(=O)NCCc2ccc(OC)c(OC)c2)c1	1.09%	
C=C(C)CNC(=S)N/N=C/c1ccccc1OCC(=O)O	2.68%	
COc1ccc2c(-c3ccccc3)cc(SCC(=O)N(C)C3CCS(=O)(=O)C3)nc2c1 (stereo unspecified)	-2.06%	
CC(=O)N1CCC2(CCCN(Cc3ccc(C#N)cc3)C2)CC1	3.65%	
CC(C)=CC1C(C(=O)O)C1(C)C (stereo unspecified)	0.827%	
Cc1cc(N=Nc2ccc3ccccc3c2)ccc1O	-11%	
C=C/C1=C/Cc2ccccc2[C@H](C[N+](=O)[O-])C(C(=O)OC)(C(=O)OC)C1	1.77%	
Nc1ncn(C2OC(CO)C(O)C2O)c(=O)n1 (stereo unspecified)	-5.76%	
O=C(c1cnccn1)N1CCC2(CCCN(Cc3ccccc3)C2)CC1	4.7%	
CCc1nc(-c2cc(S(=O)(=O)N3CCN(c4ccc(OC)cc4)CC3)ccc2OC)no1	-13.5%	
Cc1noc(C)c1C(=O)NCCc1ccc(S(N)(=O)=O)cc1	-0.714%	
FC(F)(F)c1ccccc1-c1cc(NCc2ccccc2)ncn1	-0.252%	
CC/C=C\C/C=C\C/C=C\C/C=C\C/C=C\C/C=C\CCC(=O)NCCc1ccc(O)c(O)c1	-0.801%	
C[C@@H]1C[C@H]2[C@@H]3C[C@H](F)C4=CC(=O)C=C[C@@]4(C)[C@]3(F)[C@H](O)C[C@]2(C)[C@@]1(O)C(=O)CO	2.68% [at 21.4 µM]	
CCOc1[nH]n(-c2ccc(Cl)cc2)c(=O)c1C=Nc1ccc(O)cc1	-10.3%	
Oc1ccc(N=Cc2c(O)ccc3ccccc23)cc1		31.6 µM (active)
CC(=O)OC1C([N+]2(C)CCCCC2)C[C@H]2C3CC[C@H]4C[C@H](OC(C)=O)C([N+]5(C)CCCCC5)CC4(C)C3CCC12C (stereo partly specified)	112%	

SMILES	activity change, negative = inhibition	Potency
C=C1C(=CC=C2CCC[C@@]3(C)[C@@H]2CC[C@H]3[C@H](C)CCCC(C)C)C[C@@H](O)C[C@@H]1O	-22.4%	
COc1ccc(-c2nc3c(c4c2C[C@H](c2ccccc2)OC4)CN(C(=O)C2CC2)CC3)c(C)c1	-3.76% [at 12.4 µM]	
Cn1c(N)c(C(=O)COC(=O)c2cc(C(F)(F)F)nc3c(C(F)(F)F)cccc23)c(=O)n(C)c1=O	-3.53%	
O=C(CSc1nccn1Cc1ccc(Cl)cc1)NCc1ccccc1	-3.71%	
COc1ccc(C(=O)N2CCC3(CCCN(C(c4ccccc4)c4ccccc4)C3)CC2)cc1	-11%	
O=C1/C(=C\c2ccccc2Cl)SC(=S)N1CCC(=O)N1CCCc2ccccc21	2.18%	
COc1ccc(/C=C2/SC(=O)N(CCCCCC(=O)Nc3ccccc3C(=O)O)C2=S)cc1	-2.12%	
CO[C@H]1COC(=O)[C@@H](OCc2ccccc2)/C=C\[C@H](C)[C@@H](OC)COC(=O)[C@H](OCc2ccccc2)/C=C\[C@@H]1C	6.6% [at 12.4 µM]	
O=P(O)(O)OC[C@H](O)CO	-13.5%	
c1ccc2c(Nc3ccncc3)nc(-c3ccc4c(c3)OCO4)nc2c1	-15.1%	
CC1(C)N=C(SCc2ccccc2Cl)c2ccccc2N1	-0.452%	
COc1cccc(S(=O)(=O)NCc2ccc(C(=O)NCc3ccccn3)cc2)c1	0.376%	
O=C(Nc1cc(C(=O)Nc2ccc(S(=O)(=O)O)cc2)cc(C(=O)Nc2ccc(S(=O)(=O)O)cc2)c1)Nc1cc(C(=O)Nc2ccc(S(=O)(=O)O)cc2)cc(C(=O)Nc2ccc(S(=O)(=O)O)cc2)c1	-1.71%	
COC(=O)[C@H]1C[C@@H]1[C@H](NC(=O)Oc1ccc(F)cc1)c1ccccc1	-3.56%	
N#CCCn1c(=O)c(-c2cc(F)cc(F)c2)nc2cnc(Oc3ccccc3)nc21	-12.2%	
COc1ccc(-c2nc(-c3ccccc3)oc2Nc2ccc3ccccc3c2)cc1	3.96%	
N#Cc1c(N2CCCCC2)nc(N)c2c(N)nc(SCC(=O)O)cc12		28.2 µM (active)
O=C(O)c1cc(Cl)c(Cl)cc1C(=O)Nc1cccc2ncccc12	-9.89%	
COc1ccc(NC(=O)COc2ccc(C(=O)OCC(=O)N(C)C3CCS(=O)(=O)C3)cc2OC)cc1 (stereo unspecified)	-0.434%	
COC(=O)C(C(=O)OC)[C@@H](NC=O)c1ccccc1	-1.06%	
